Structures are written as SMILES. In all, about 290,000 compounds went through this assay and about 160 (0.055%) were called active. This is one part of a sample in which actives are shown more often than they occur. Cut-off read from the data, not from the text of the source: active = inhibition above about 50%; inactive = the rest.

What is called inhibition is the relative decrease from the control value, in per cent.

Tyrosine-protein phosphatase non-receptor type 22 (Homo sapiens), sequence (Q9Y2R2 whole entry, looked up): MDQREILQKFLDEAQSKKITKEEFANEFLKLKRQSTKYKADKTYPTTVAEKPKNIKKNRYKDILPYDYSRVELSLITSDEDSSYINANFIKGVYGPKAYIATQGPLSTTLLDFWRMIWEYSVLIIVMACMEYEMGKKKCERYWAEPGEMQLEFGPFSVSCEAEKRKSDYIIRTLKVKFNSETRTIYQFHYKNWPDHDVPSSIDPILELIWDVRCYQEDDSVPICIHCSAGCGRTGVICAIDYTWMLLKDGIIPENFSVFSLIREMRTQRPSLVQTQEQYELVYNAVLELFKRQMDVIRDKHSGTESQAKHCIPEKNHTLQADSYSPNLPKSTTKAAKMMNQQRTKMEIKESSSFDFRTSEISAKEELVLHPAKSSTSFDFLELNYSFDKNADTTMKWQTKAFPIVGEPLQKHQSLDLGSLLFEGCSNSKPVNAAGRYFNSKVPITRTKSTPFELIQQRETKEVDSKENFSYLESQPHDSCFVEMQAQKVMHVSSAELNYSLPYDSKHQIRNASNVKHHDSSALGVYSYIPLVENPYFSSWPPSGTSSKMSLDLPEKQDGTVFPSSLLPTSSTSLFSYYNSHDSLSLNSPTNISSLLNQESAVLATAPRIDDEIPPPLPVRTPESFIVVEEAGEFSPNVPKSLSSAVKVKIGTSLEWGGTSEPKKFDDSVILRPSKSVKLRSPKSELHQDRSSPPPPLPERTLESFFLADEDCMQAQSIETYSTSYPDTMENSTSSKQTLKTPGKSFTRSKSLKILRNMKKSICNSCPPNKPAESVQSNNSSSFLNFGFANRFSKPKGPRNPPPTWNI

This assay has as its target Tyrosine-protein phosphatase non-receptor type 22 (Homo sapiens) (UniProt Q9Y2R2). In words: PTPN22 lymphoid phosphatase activity blockers – biochemical, fluorescence intensity, uHTS (AID 1779).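 Note: plate controls were vehicle with enzyme for no effect and no enzyme for full effect.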 The settings on record: recombinant LYP phosphatase, at 11.5 µM, stronger effect = higher value.
For the compound `O=C(NC1CCCCC1)C(c1ccccc1)N1CCc2ccccc21` (configuration not stated), the inhibition was 3% (inactive).
In the case of `COc1cc2c(C(=O)Nc3ccccc3F)cn(C)c(=O)c2cc1OC`, the inhibition was -10.5% (inactive).
For `Cc1ccc(CNC(=O)CN2CCN(c3ccc(F)cc3)CC2)cc1`, the inhibition is 1.2% (inactive).
As for `O=C(CN1C(=O)/C(=C2\SC(=S)N(CCS(=O)(=O)O)C2=O)c2ccccc21)Nc1cccc(Br)c1`, the inhibition is 71% (active).
Under `c1cc(OCCCN2CCCCC2)ccc1CN1CCCCC1` stands -8% (inactive); under `C(=N\Nc1nc(-c2ccccc2)cs1)/c1cccnc1`, 4.2% (inactive); under `COc1cc(/C=C2\SC(=O)N(Cc3ccc(Cl)cc3)C2=O)cc([N+](=O)[O-])c1O`, 33% (inactive).
The figure for `N/C(=N\N=C\c1ccc2c(c1)OCO2)SC1CC(=O)N(c2ccc(C(=O)O)cc2)C1=O` (configuration not stated) is 70% (active); for `Cc1nc2c(c(=O)n1Cc1ccccc1Cl)c1nc3ccccc3nc1n2Cc1ccco1` it is -4.4% (inactive).
Under `c1ccc2c(c1)NC1(CCCC1)n1c-2nc2ccccc21` stands -16.8% (inactive); under `O=C(OC1CCCCC1)c1ccc2c(c1)C1C=CCC1C(C(=O)O)N2` (configuration not stated), 64% (active); under `COc1ccc(OCC(=O)Nc2ccccc2OC(F)F)cc1`, -1.4% (inactive).
`O=C(NCc1ccncc1)c1cncc(Br)c1`: the inhibition is -9.5% (inactive).
For `Cc1cnc2cc(Cl)c(Cl)cc2n1`, the inhibition is -3.4% (inactive).
As to `COc1ccc(NC(=O)CN2C(=O)/C(=C3\SC(=S)N(C4CCS(=O)(=O)C4)C3=O)c3ccccc32)cc1` (configuration not stated), the inhibition is -5.2% (inactive).
The figure for `CN1CCN(c2ccccc2NC(=O)Cc2ccc(Cl)cc2)CC1` is -9.1% (inactive); for `O=C(c1cccs1)c1no[n+]([O-])c1C(=O)c1cccs1` it is 55.5% (active); for `CCOC(=O)CSc1nc2ccccc2c(=O)n1CC` it is 1.2% (inactive).
Under `COCCn1c(=O)c2cc3c(=O)n(CCOC)c(=O)c3cc2c1=O` stands -8.5% (inactive).
The figure for `COc1cccc(-n2c(=O)c3sccc3n(CC(=O)NCC3CCCO3)c2=O)c1` (configuration not stated) is -10.8% (inactive); for `Cc1cc(C)cc(OCC(=O)N/N=C/c2ccncc2)c1` it is -10.7% (inactive).
With `CCOC(=O)C(C(=O)NCC1CCCO1)C1CCCCC1` (configuration not stated), the inhibition is -4.2% (inactive).
As for `O=C(NC1CCN(Cc2ccccc2)CC1)C1CCCN(c2nnc(-n3cccc3)s2)C1` (configuration not stated), the inhibition is -1.4% (inactive).
Consider `COc1cccc(C2C(C(=O)c3cc4ccccc4o3)=C(O)C(=O)N2c2cc(C)on2)c1` (configuration not stated), for which the inhibition was -8% (inactive).
As to `O=C(c1cc2cc(F)ccc2[nH]1)N1CCN(C(=O)c2ccco2)CC1`, the inhibition is 95.1% (active).
In the case of `CC(=O)c1ccc(N2CCN(C(=O)CCN3C(=S)NC(C)(C)CC3C)CC2)cc1` (configuration not stated), the inhibition is 1% (inactive).
On to `O=C1/C(=C2\C(=O)N(Cc3ccc(F)cc3)c3ccccc32)SC(=S)N1CCS(=O)(=O)O`, for which the inhibition was -1.2% (inactive).
On to `O=C(O)C1Nc2c(O)cccc2C2C=CCC12` (configuration not stated), for which the inhibition is 52% (active).
As to `C=CCC(C(=O)OC)(C(=O)OC)c1ccccc1[N+](=O)[O-]`, the inhibition was -9.5% (inactive).
On to `CC(=O)CCS(=O)(=O)c1ccc(NC(C)=O)cc1`, for which the inhibition is -5.5% (inactive).
In the case of `Cc1cccc(NC(=O)c2cc(-c3ccc(C)s3)nc3ccccc23)n1`, the inhibition was 6.1% (inactive).
In the case of `O=C(Nc1ccccc1)C1=C[C@@H](C2CCCCC2)C[C@@H](OCCCCO)O1`, the inhibition was 2.1% (inactive).
For the compound `Cc1ccc(N=Nc2c(O)n(CN3CCOCC3)c3ccccc23)cc1`, the inhibition is 72% (active).
With `CCOC(=O)c1cc(-c2cc(OC)c(OC)c(OC)c2)nc2c1c(=O)[nH]c(=O)n2Cc1ccccc1`, the inhibition was -8.7% (inactive).
Under `COc1cccc(-c2onc3ccc(C(=O)/C=C/N(C)C)cc23)c1` stands 2.8% (inactive); under `Cc1cc(Cl)ccc1OCC(=O)OCC(=O)Nc1ccc(F)c([N+](=O)[O-])c1`, 62% (active); under `CCCCCOc1ccc(Cl)cc1CN1CCOCC1`, -8.9% (inactive).

The values above are taken from PubChem BioAssay AID1779 (Sanford-Burnham Center for Chemical Genomics, 2009).
